Reference: PubChem BioAssay AID1159580 (chemical genetic matrix, 2015)
The campaign covered roughly 5,500 compounds. About 2,000 (36%) were called active. Inconclusive results (about 18%) are left out. Rule as the data show it: active = normalized growth mostly below about 0.91 (no sharp cut-off); inconclusive = no clear call, values can overlap the other calls; inactive = mostly above about 0.92. Some of the results follow.

Experiment: chemical genetic growth profiling, strain panel (AID 1159580);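 also: tested at 20 µM; growth read once vehicle control cultures reached saturation at 30 °C; 1 = growth at the plate median or of vehicle wells; lower values mean less growth of the strain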
Conditions: growth OD

Measured: normalized growth

OCCN1C[C@@H](O)[C@@H](O)C(O)C1CO (stereo partly specified)
inactive: S. cerevisiae deletion strains, locus YKL009W, strain mrt4, active compounds read low 1.01 | S. cerevisiae deletion strains, locus YKL068W, active compounds read low 1.01 | S. cerevisiae deletion strains, locus YKL085W, strain MDH1 (second series), active compounds read low 1 | S. cerevisiae deletion strains, locus YKL085W, strain MDH1, active compounds read low 1 | S. cerevisiae deletion strains, locus YKL160W, strain elf1, active compounds read low 1.01 | S. cerevisiae deletion strains, locus YKL190W, strain CNB1, active compounds read low 1.02 | S. cerevisiae deletion strains, locus YKR001C, strain vps1, active compounds read low 0.999 | S. cerevisiae deletion strains, locus YKR026C, strain gcn3, active compounds read low 1.02 | S. cerevisiae deletion strains, locus YKR091W, strain srl3, active compounds read low 1 | S. cerevisiae deletion strains, locus YLL001W, strain dnm1, active compounds read low 1.02 | S. cerevisiae deletion strains, locus YLL026W, active compounds read low 1.01 | S. cerevisiae deletion strains, locus YLL041C, strain sdh2, active compounds read low 1 | S. cerevisiae deletion strains, locus YLR027C, strain aat2, active compounds read low 0.992 | S. cerevisiae deletion strains, locus YLR039C, strain RIC1, active compounds read low 0.958 | S. cerevisiae deletion strains, locus YLR058C, strain SHM2, active compounds read low 1.02 | S. cerevisiae deletion strains, locus YLR102C, strain apc9, active compounds read low 0.997 | S. cerevisiae deletion strains, locus YLR113W, strain HOG1, active compounds read low 1.04 | S. cerevisiae deletion strains, locus YLR221C, strain rsa3, active compounds read low 1.01 | S. cerevisiae deletion strains, locus YLR258W, strain gsy2, active compounds read low 1 | S. cerevisiae deletion strains, locus YLR262C, strain YPT6 (second series), active compounds read low 0.994 | S. cerevisiae deletion strains, locus YLR262C, strain YPT6, active compounds read low 1 | S. cerevisiae deletion strains, locus YLR268W, strain sec22, active compounds read low 1 | S. cerevisiae deletion strains, locus YLR320W, strain mms22, active compounds read low 1.01 | S. cerevisiae deletion strains, locus YLR330W, strain CHS5, active compounds read low 1.01 | S. cerevisiae deletion strains, locus YLR342W, strain FKS1 (second series), active compounds read low 1.01 | S. cerevisiae deletion strains, locus YLR342W, strain FKS1, active compounds read low 0.99 | S. cerevisiae deletion strains, locus YLR357W, strain rsc2, active compounds read low 1 | S. cerevisiae deletion strains, locus YLR370C, strain arc18, active compounds read low 1 | S. cerevisiae deletion strains, locus YLR371W, strain rom2, active compounds read low 0.995 | S. cerevisiae deletion strains, locus YLR384C, strain iki3, active compounds read low 1 | S. cerevisiae deletion strains, locus YLR418C, strain cdc73, active compounds read low 0.977 | S. cerevisiae deletion strains, locus YML016C, strain PPZ1, active compounds read low 1.01 | S. cerevisiae deletion strains, locus YML032C, strain rad52, active compounds read low 1.01 | S. cerevisiae deletion strains, locus YML120C, strain ndi1, active compounds read low 1.02 | S. cerevisiae deletion strains, locus YML124C, strain tub3, active compounds read low 1.01 | S. cerevisiae deletion strains, locus YMR058W, strain fet3, active compounds read low 1 | S. cerevisiae deletion strains, locus YMR078C, strain ctf18, active compounds read low 1 | S. cerevisiae deletion strains, locus YMR125W, strain sto1, active compounds read low 0.997 | S. cerevisiae deletion strains, locus YMR129W, active compounds read low 0.997 | S. cerevisiae deletion strains, locus YMR205C, strain PFK2, active compounds read low 1 | S. cerevisiae deletion strains, locus YMR223W, strain ubp8, active compounds read low 1 | S. cerevisiae deletion strains, locus YMR231W, strain pep5, active compounds read low 1 | S. cerevisiae deletion strains, locus YMR263W, strain SAP30, active compounds read low 1.02 | S. cerevisiae deletion strains, locus YMR307W, strain GAS1, active compounds read low 1.01 | S. cerevisiae deletion strains, locus YNL067W, strain RPL9B, active compounds read low 1.02 | S. cerevisiae deletion strains, locus YNL071W, strain lat1, active compounds read low 0.993 | S. cerevisiae deletion strains, locus YNL128W, strain TEP1, active compounds read low 1.02 | S. cerevisiae deletion strains, locus YNL153C, strain GIM3, active compounds read low 1.01 | S. cerevisiae deletion strains, locus YNL183C, strain NPR1, active compounds read low 0.97 | S. cerevisiae deletion strains, locus YNL209W, strain ssb2, active compounds read low 1 | S. cerevisiae deletion strains, locus YNL233W, strain BNI4, active compounds read low 1.02 | S. cerevisiae deletion strains, locus YNL248C, strain rpa49, active compounds read low 1.02 | S. cerevisiae deletion strains, locus YNL250W, strain rad50, active compounds read low 1 | S. cerevisiae deletion strains, locus YNL271C, strain bni1, active compounds read low 0.986 | S. cerevisiae deletion strains, locus YNL298W, strain CLA4, active compounds read low 0.994 | S. cerevisiae deletion strains, locus YNL307C, strain MCK1, active compounds read low 1.01 | S. cerevisiae deletion strains, locus YNL322C, strain KRE1 (second series), active compounds read low 1.02 | S. cerevisiae deletion strains, locus YNL322C, strain KRE1, active compounds read low 1.01 | S. cerevisiae deletion strains, locus YNR049C, strain mso1, active compounds read low 1 | S. cerevisiae deletion strains, locus YNR052C, strain pop2, active compounds read low 0.999 | S. cerevisiae deletion strains, locus YOL006C, strain TOP1, active compounds read low 1.04 | S. cerevisiae deletion strains, locus YOL012C, strain htz1 1.11 | S. cerevisiae deletion strains, locus YOL147C, strain pex11, active compounds read low 1 | S. cerevisiae deletion strains, locus YOR001W, strain rrp6, active compounds read low 1 | S. cerevisiae deletion strains, locus YOR061W, strain CKA2, active compounds read low 1.01 | S. cerevisiae deletion strains, locus YOR069W, strain VPS5, active compounds read low 1.01 | S. cerevisiae deletion strains, locus YOR070C, strain gyp1, active compounds read low 0.997 | S. cerevisiae deletion strains, locus YOR080W, strain dia2, active compounds read low 1.01 | S. cerevisiae deletion strains, locus YOR083W, strain WHI5, active compounds read low 1 | S. cerevisiae deletion strains, locus YOR106W, strain vam3, active compounds read low 1.03 | S. cerevisiae deletion strains, locus YOR136W, strain idh2, active compounds read low 0.998 | S. cerevisiae deletion strains, locus YOR144C, strain elg1, active compounds read low 1 | S. cerevisiae deletion strains, locus YOR184W, strain ser1, active compounds read low 1 | S. cerevisiae deletion strains, locus YOR231W, strain MKK1, active compounds read low 1.01 | S. cerevisiae deletion strains, locus YOR265W, strain rbl2, active compounds read low 0.988 | S. cerevisiae deletion strains, locus YOR270C, strain vph1, active compounds read low 1.05 | S. cerevisiae deletion strains, locus YOR290C, strain snf2, active compounds read low 1.01 | S. cerevisiae deletion strains, locus YOR316C, strain cot1, active compounds read low 0.997 | S. cerevisiae deletion strains, locus YPL051W, strain arl3, active compounds read low 1 | S. cerevisiae deletion strains, locus YPL055C, strain LGE1, active compounds read low 1.05 | S. cerevisiae deletion strains, locus YPL078C, strain atp4, active compounds read low 1.01 | S. cerevisiae deletion strains, locus YPL106C, strain sse1, active compounds read low 1.03 | S. cerevisiae deletion strains, locus YPL240C, strain hsp82, active compounds read low 1 | S. cerevisiae deletion strains, locus YPL241C, strain CIN2, active compounds read low 1.01 | S. cerevisiae deletion strains, locus YPL256C, strain CLN2, active compounds read low 1.02 | S. cerevisiae deletion strains, locus YPR119W, strain clb2, active compounds read low 0.996 | S. cerevisiae deletion strains, locus YPR141C, strain kar3, active compounds read low 1 | S. cerevisiae deletion strains, locus YPR163C, strain tif3, active compounds read low 1 | S. cerevisiae deletion strains, locus YPR167C, strain met16, active compounds read low 0.997 | S. cerevisiae deletion strains, strain wtn01, active compounds read low 1 | S. cerevisiae strains, strain wild type, active compounds read low 1.01
